The values below come from PubChem BioAssay (EPA / NIEHS).

Results filed as inconclusive are left out. The source made the active and inactive calls. Rule for the calls: active = hit-call score of the fitted dose curve at least 0.9, where 1 is the maximum; inconclusive = response in the unintended direction; inactive = score below 0.9.

Read-out in the assay: alkyl and aryl transferase (GSTA2), GSTA2 (gene 2939)
In words: CLD_GSTA2_24hr: CellzDirect (CLD) Gene Expression Assay for alkyl and aryl transferase (GSTA2) at 24 hours (AID 2283693). How it is done:
CLD_24hr is a cell-based, multiplexed-readout assay that uses hepatocyte, a human liver primary cell, with measurements taken at 24 hours after chemical dosing in a 96-well plate.CLD_GSTA2_24hr is one of 16 assay component(s) measured or calculated from the CLD_24hr assay. It is designed to make measurements of mRNA induction, a form of inducible reporter, as detected with chemiluminescence signals by Quantitative Nuclease Protection Assay (qNPA) technology.Data from the assay component CLD_GSTA2_24hr was analyzed at the endpoint, CLD_GSTA2_24hr, in the positive analysis fitting direction relative to DMSO as the negative control and baseline of activity. Using a type of inducible reporter, gain-of-signal activity can be used to understand changes in the reporter gene as they relate to the gene GSTA2. Furthermore, this assay endpoint can be referred to as a primary readout. To generalize the intended target to other relatable targets, this assay endpoint is annotated to the transferase intended target family, where subfamily is alkyl and aryl transferase.
Human hepatocyte cultures were treated daily for two consecutive days with fresh dosing solutions containing appropriate concentrations of the 320 ToxCast chemicals (chemical identities were blinded to CellzDirect and other ToxCast collaborators), vehicle control (0.2% DMSO), and positive control inducers as summarized in Table 1. Due to the large number of treatment groups and chemicals examined, the ToxCast chemicals were divided into two groups (spanning two independent cultures of hepatocytes from separate donor preparations (Hu778: ToxCast plates 1 and 2; Hu776: ToxCast plates 3 and 4). Each preparation of human hepatocyte cultures was treated with respective vehicle control, medium only control, set of six positive controls/reference chemicals for the five hepatic receptor pathways, and a subset of eight of the ToxCast chemicals (indoxacarb, pyrithiobac-sodium, norflurazon, cyhalofop-butyl, methomyl, thiram, acetochlor, and propiconazole). These replicate data, coupled with internal replicates designed within the blinded ToxCast chemical library, provided additional data to evaluate interindividual differences between hepatocyte preparations and their potential impact on chemical profiles.Cell morphology and integrity were evaluated using phase-contrast microscopy as an indicator of hepatocyte cell health (Tyson & Green, 1987). Cultures for each treatment group (i.e., media, vehicle [0.2% DMSO], positive control inducers [multiple concentrations], and the ToxCast chemicals [multiple concentrations]) were observed and cell morphology was assessed relative to vehicle control cultures at each harvest time point (0, 6, 24, or 48 h). […] Images were evaluated at the conclusion of the study to assess changes in cell integrity and account for the effects of chemical exposure on uncharacteristic changes in concentration-dependent gene expression profiles. The results from these determinations of apparent cytotoxicity were annotated (yes/no) alongside the corresponding qNPA data for reference.At the conclusion of each treatment period, hepatocyte cultures (96-well) were washed with 1 volume of HBSS, lysed by addition of 25 ul ArrayPlate lysis buffer (HTG, Tucson, AZ), and 70 ul/well of Denaturation Oil, denatured by incubation at 95C for 10 min, and frozen at approximately -70C until analysis by nuclease protection assay (qNPA) (Roberts et al., 2007). For qNPA analysis, cell lysates were thawed at 50C for approximately 30 min, qNPA probes were added, and samples were incubated at 95C for 10 min to begin the detection process by denaturing the target RNA, dissociating the duplexes and secondary structure hybridization. At the conclusion of the hybridization period, S1 nuclease reagent was added to each sample to digest all nonprotected nucleotides at 50C for 60-90 min. […]
On to `CC(C)N1C(=O)c2ccccc2NS1(=O)=O`, for which the outcome was inactive.

Regarding `COP(=S)(OC)SCn1nnc2ccccc2c1=O`, the compound was called inactive.

As to `CNC(=O)N(C)c1nnc(C(C)(C)C)s1`, the outcome was inactive.

With `CC1(C)C(C=C(Cl)Cl)C1C(=O)OC(C#N)c1cccc(Oc2ccccc2)c1` (stereo not given), the compound was called inactive.

`CS(=O)(=O)c1cc(C(F)(F)F)ccc1C(=O)c1cnoc1C1CC1`: the result was inactive.

On to `COC(=O)NS(=O)(=O)c1ccc(N)cc1`, for which the outcome was inactive.

Consider `CCOP(=O)(OCC)Oc1nc(Cl)c(Cl)cc1Cl`, for which the compound was called inactive.

For `CCSC(=O)N1CCCCCC1`, the compound was classed as inactive.

`COC(=O)N(C(=O)N1CO[C@@]2(C(=O)OC)Cc3cc(Cl)ccc3C2=N1)c1ccc(OC(F)(F)F)cc1`: the outcome was inactive.

`COCc1cnc(C2=NC(C)(C(C)C)C(=O)N2)c(C(=O)O)c1` (stereo not given): the outcome was inactive.

As to `CSC(=O)c1c(C(F)F)nc(C(F)(F)F)c(C(=O)SC)c1CC(C)C`, the result was inactive.

In the case of `CCOc1nc(C(Cl)(Cl)Cl)ns1`, the compound was classed as inactive.

As to `Cn1c(-c2ccccc2)cc(-c2ccccc2)[n+]1C`, the call was inactive.

Regarding `Cc1cnc(C2=NC(C)(C(C)C)C(=O)N2)c(C(=O)O)c1` (stereo not given), the compound was called inactive.

Take `CNC(=O)Oc1cccc2ccccc12`: the call was inactive.

As for `COCC(=O)N(c1c(C)cccc1C)C(C)C(=O)OC` (stereo not given), the outcome was inactive.

In the case of `COP(=O)(OC)O/C(C)=C/C(=O)N(C)C`, the result was inactive.

In the case of `N#Cc1c(Cl)cccc1Cl`, the call was inactive.

Consider `CO/N=C(/C1=NOCCO1)c1ccccc1Oc1ncnc(Oc2ccccc2Cl)c1F`, for which the result was inactive.

With `CC1(C)C(C(=O)OC(C#N)c2cccc(Oc3ccccc3)c2)C1(C)C` (stereo not given), the call was inactive.

On to `COP(=S)(OC)Oc1ccc([N+](=O)[O-])c(C)c1`, for which the result was inactive.

As for `CC(C)C1(C)N=C(c2ncccc2C(=O)O)NC1=O` (stereo not given), the compound was classed as inactive.

Turning to `CCCCC(C#N)(Cn1cncn1)c1ccc(Cl)cc1` (stereo not given), the compound was classed as inactive.

Regarding `CCCCOCN(C(=O)CCl)c1c(CC)cccc1CC`, the compound was classed as inactive.

Regarding `COc1ccc(-c2ccccc2)cc1NNC(=O)OC(C)C`, the compound was called inactive.

As to `CC1(C)CON(Cc2ccccc2Cl)C1=O`, the compound was called inactive.

`COCC(C)N(C(=O)CCl)c1c(C)csc1C` (stereo not given): the outcome was inactive.

On to `Clc1nc(Cl)nc(Nc2ccccc2Cl)n1`, for which the compound was classed as inactive.

As for `C=C(C)CN(CC)c1c([N+](=O)[O-])cc(C(F)(F)F)cc1[N+](=O)[O-]`, the compound was classed as inactive.

In the case of `O=P(O)(O)CCCl`, the outcome was inactive.

As for `CN=C=S`, the call was inactive.

With `CCCN(CC)CC1COC2(CCC(C(C)(C)C)CC2)O1` (stereo not given), the outcome was inactive.

Consider `CS(=O)(=O)c1ccc(C(=O)C2C(=O)CCCC2=O)c([N+](=O)[O-])c1`, for which the compound was classed as inactive.

As for `COc1cc(Cl)c(OC)cc1Cl`, the compound was called inactive.

Turning to `Clc1cccc(C(Cl)(Cl)Cl)n1`, the result was inactive.

For `O=c1n(Cl)c(=O)n(Cl)c(=O)n1Cl`, the compound was called inactive.

Turning to `N#CN=C1SCCN1Cc1ccc(Cl)nc1`, the compound was classed as inactive.

For the compound `O=C1C2CC=CCC2C(=O)N1SC(Cl)(Cl)Cl` (stereo not given), the compound was classed as inactive.

Take `Cc1c(COC(=O)[C@@H]2[C@H](/C=C(\Cl)C(F)(F)F)C2(C)C)cccc1-c1ccccc1`: the result was inactive.

`CC(C)=CC1C(C(=O)OCc2coc(Cc3ccccc3)c2)C1(C)C` (stereo not given): the compound was called inactive.
